Bioassay records: PubChem, National Center for Advancing Translational Sciences (NCATS)
Sampled rows, rich in hits. Any-hit rate of the full collection: about 2.8%.
DRD3 agonist – qHTS of D3 Dopamine Receptor Agonist: qHTS. D3R DiscoveRx beta-arrestin cells, luminescence, 90 min. D(3) dopamine receptor (Homo sapiens), P35462. max activation, %. 410,000 tested, 0.58% active; in the data active = max activation above about 30%
Target sequence (P35462 whole entry, looked up): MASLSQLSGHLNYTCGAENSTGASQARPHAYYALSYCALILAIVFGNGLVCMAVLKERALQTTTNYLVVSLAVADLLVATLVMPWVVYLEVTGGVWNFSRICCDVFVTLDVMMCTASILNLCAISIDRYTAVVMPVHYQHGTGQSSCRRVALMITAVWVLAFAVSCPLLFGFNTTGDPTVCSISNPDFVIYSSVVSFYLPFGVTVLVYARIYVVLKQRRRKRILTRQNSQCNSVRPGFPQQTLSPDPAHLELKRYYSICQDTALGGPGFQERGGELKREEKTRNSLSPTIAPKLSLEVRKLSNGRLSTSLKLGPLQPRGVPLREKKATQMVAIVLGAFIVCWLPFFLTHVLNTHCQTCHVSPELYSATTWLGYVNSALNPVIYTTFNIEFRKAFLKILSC
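Cells at 1500/well, incubated overnight, then treated with pinned compounds (dopamine as control) for 90 min at 37 degrees C. DiscoveRx reagent added for 30 - 60 minutes at room temperature; luminescence read.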
DRD3 antagonist – qHTS of D3 Dopamine Receptor Antagonist: qHTS | D(3) dopamine receptor (Homo sapiens), P35462 | D3R cells, DiscoveRx beta-arrestin luminescence, antagonist mode; active compounds read low | max response, negative = inhibition, % | 360,000 tested, 2.5% active | AID 652054, 2013; in the data active = max response below about -50%; inconclusive = no clear call, values can overlap the other calls
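Cells plated overnight at 1500 cells/well, then exposed to library compounds with dopamine controls for 90 minutes at 37 degrees C. DiscoveRx reagent added for 30–60 minutes at room temperature; luminescence read, quantitative HTS format.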
PTHR1 agonist – qHTS for PTHR1 Agonists: Primary Screen | Potency, µM (top dose mostly 115 µM), hits mostly activators | 410,000 tested, 0.075% active | HEK293 GP2 PTHR1 cells, GloSensor cAMP luminescence, 1 h; note: nearly all actives have a fitted effect of over 55% in size
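HEK-293-derived GP2 cells expressing PTHR1 and a GloSensor cAMP reporter, 3,000/well, plated overnight, given luciferin plus IBMX (each 0.5 mM as added) for 1 h at 37 °C, then compound for 1 h at 37 °C. Luminescence was read after 15 min at room temperature.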
CBFb RUNX1 block – qHTS Assay for Compounds Blocking the Interaction Between CBF-beta and RUNX1 for the Treatment of Acute Myeloid Leukemia; 230,000 tested, under 10 active; Potency, µM (top dose mostly 59.8 µM), actives largely listed as inhibitors; AlphaScreen CBFb-His/RUNX1-biotin binding, biochemical; AID 1477, 2009
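Room-temperature protein-protein interaction test with 30 nM each of His-tagged CBF-beta and biotinylated RUNX1, 15 min with compound, then 90 min with nickel plus streptavidin beads. Signal read in AlphaScreen mode.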
a7 integrin act – qHTS for Activators of Integrin-Mediated Alleviation for Muscular Dystrophy; Potency, µM (series often up to 38.3 µM), hits mostly activators; 350,000 tested, 0.064% active; alpha7betagal myoblasts, beta-gal FDG fluorescence, 48 h; note: nearly all actives have a fitted effect of over 60% in size
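alpha7betagal+/- myoblasts (passage 13, 250/well) treated 48 h at 37C with compounds at 1:260 dilution of DMSO stock. Lysed, then beta-galactosidase activity read as FDG fluorescence (ex 480/em 540) after 30 min, with pre-read for autofluorescence.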
MBNL1-CUG inh – qHTS Assay for Inhibitors of MBNL1-poly(CUG) RNA binding; Muscleblind-like protein 1 (Homo sapiens), Q9NR56; TR-FRET MBNL1-His/biotin-(CUG)12 binding, 665/545 ratio; Potency, µM (series often up to 57.5 µM), actives largely listed as inhibitors; 280,000 tested, 0.036% active; AID 2675, 2010; active = well fitted inhibition curve with a large enough effect in the signal ratio, with a control signal flat, not every such curve was filed as active; inconclusive = small, poorly fitted or top-dose-only effect, or effect the other way, or a change in a side signal; inactive = no such curve, though single readings can be large or run the other way; the % refers to the signal ratio
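Inhibition of protein-RNA binding appears as loss of TR-FRET between terbium anti-His antibody on MBNL1-His and streptavidin-XL665 on biotin-(CUG)12. Activity is normalized to buffer-only and uninhibited-complex controls.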
Hits are given with their value; i = inactive; ? = inconclusive; nt = no result given; [ ] = remark or other dose. Unless noted, calls come from the whole dose curve; as a rule, active = well fitted curve in the direction sought with a large enough effect; inconclusive = small, poorly fitted or top-dose-only effect, or another doubt; inactive = no such curve, though single readings can be large; an effect the other way counts as inactive or inconclusive.

SMILES | DRD3 agonist | DRD3 antagonist | PTHR1 agonist | CBFb RUNX1 block | a7 integrin act | MBNL1-CUG inh
CC1CCCC(NC(=O)CN(C)CC(=O)Nc2cccc(F)c2)C1C (stereo not drawn) | i | i | i | nt | i | nt
COc1cccc2sc3cc(NCc4ccc5c(c4)OCO5)ccc3c(=O)c12 | i | i | i | nt | i | nt
C=CCc1cc(/C=C2/NC(=O)NC2=O)cc(OCC)c1O | i | i | i | i | i | ?
Cn1c(SCc2ccccc2)nc2ccsc2c1=O | 35 | i | i | i | i | i
O=C(CCOc1ccccc1)Nc1ccnn1C1CCN(Cc2ccc(O)cc2)CC1 | i | i | i | nt | ? | i
CCOC(=O)C1(Cc2ccccc2C(F)(F)F)CCN(C(C)CCn2cccn2)CC1 (stereo not drawn) | i | -50 | i | i | i | i
O=c1cc(C(F)(F)F)c2sc(N3CCCCC3)nc2[nH]1 | i | -57.4 | i | i | i | i
CCc1ccc(NS(=O)(=O)c2c(C(=O)N3CCCCCC3)c(C)n(C)c2C)cc1 | i | i | i | nt | i | i
O=C(Nc1cccnc1)c1cc(-c2cccs2)on1 | i | -61 | i | i | i | i
N#C/C(C(=O)N1CCOCC1)=C1/SC(Cc2ccccc2)C(=O)N1c1ccccc1 (stereo not drawn) | i | -50.7 | i | i | i | i
OCC(S)CS (stereo not drawn) | i | nt | nt | nt | nt | nt
Cc1c(S(=O)(=O)N2CCN(c3cccc(C(F)(F)F)c3)CC2)c(=O)n(C)c(=O)n1C | i | i | i | i | i | i
Cn1c(N)c(C(=O)COC(=O)c2ccc3c(c2)C(=O)N(c2ccc(Cl)cc2)C3=O)c(=O)n(C)c1=O | i | i | i | i | i | i
O=C(NCC1COc2ccccc2O1)c1ccccc1 (stereo not drawn) | i | i | i | i | i[7.66 µM] | i
CCC(C(=O)NC(C)(C)C)n1c(-c2ccc3c(c2)OCO3)nc2ccccc21 (stereo not drawn) | i | i | i | nt | nt | nt
CCOC(=O)c1c(NC(=O)CSc2nnc(N)s2)sc(C)c1-c1ccc(C)cc1 | 43.2 | i | i | i | i | i
O=C(C[n+]1ccc(C(=O)c2ccccc2)cc1)Nc1cccc([N+](=O)[O-])c1 | i | -95 | i | nt | nt | nt
COC(=O)Nc1ccc2[nH]cc(CCNC(C)=O)c2c1 | nt | nt | nt | i | nt | nt
Cc1sc2nc(CN3CCOCC3)nc(NS(=O)(=O)c3cc(Cl)ccc3Cl)c2c1C | i | i | i | nt | i | nt
CCOC(=O)C(=CNc1ccc2c(c1)c1ccccc1n2CC)C(=O)OCC | 66.2 | i | i | ? | i | i
O=C(Nc1ccccc1)NC1CCN(Cc2nnnn2C2CCCCC2)CC1 | i | -70 | i | i | i | i
CC(=O)c1c(C)cc(C)c(CSc2nc(C)cc(=O)[nH]2)c1C | 69 | i | i | i | i | i
Cc1ccc(NC(=O)C[n+]2ccccc2)cc1[N+](=O)[O-] | i | -59 | i | i | i | i
NC(=O)CC(NC(=O)Cc1cccc2ccccc12)c1ccc(NC2CC3CCC2C3)c([N+](=O)[O-])c1 (stereo not drawn) | i | -64.7 | i | nt | i | i
COC(=O)c1c(-c2ccc(OC)cc2)sc2ccc(OC)cc12 | 57.7 | i | i | nt | i | nt
SMILES | DRD3 agonist | DRD3 antagonist | PTHR1 agonist | CBFb RUNX1 block | a7 integrin act | MBNL1-CUG inh
CC(=O)Nc1ccc(S(=O)(=O)NC(C)C(=O)NCC(c2ccco2)N2CCCCC2)cc1 (stereo not drawn) | i | i | i | nt | i | nt
CCOc1ccc(C2NC(=O)C(C#N)=C(S)N2c2ccc(OC)cc2)cc1OC (stereo not drawn) | i | -68 | i | i | i | i
Nc1nonc1-n1nnc(C(=O)N/N=C/c2cccc(Cl)c2)c1-c1cccs1 | i | ? | i | nt | i | i
CC1(CCC(=O)N2CCCC(N3CCN(c4cccc(C(F)(F)F)c4)CC3)C2)CC1 (stereo not drawn) | i | -66.2 | i | nt | ? | i
O=C(CCN1CCCC1)Nc1cccc(Br)c1 | i | i | i | i | i | i
Cc1ccc(C)c2[nH]c(=O)c(C(c3nnnn3C(C)(C)C)N3CC=C(c4ccc(F)cc4)CC3)cc12 (stereo not drawn) | i | -51 | i | i | i | nt
COCCCNC(=O)c1ccc(N2CCCC2)c(NS(=O)(=O)c2ccc(C)cc2)c1 | i | i | i | i | i | i
